Data reported in PubChem BioAssay (NCATS).
A number with no mark means an inactive call. Results filed as inconclusive are left out. Active and inactive are the calls of the source. Unless noted, the call rests on the fitted dose curve; in most records, active means well fitted curve in either direction with a large enough effect (not every such curve was filed as active); inconclusive means small, poorly fitted or top-dose-only effect, or another doubt; inactive means flat fitted curve, though single readings scatter.

Columns and labels:
[1] = molecular target: Lysosomal acid glucosylceramidase (Homo sapiens) (UniProt P04062); test: Glucocerebrosidase-p2 (AID 348; in the data active means potency below about 10 µM; further: potency means the concentration at half of the fitted maximal effect); settings: purified GBA, blue fluorogenic substrate, 40 min
How it was run: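 Normal human glucocerebrosidase (0.2 nM) with blue fluorogenic substrate (80 uM final) in citrate/phosphate pH 5.9 with 10mM sodium taurocholate, 0.01% tween-20; 40 min RT, NaOH/glycine stop; fluorescence Ex 365/Em 440; AC50 from a titration from 0.6 nM upwards.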

[2] = AP1 Signaling Pathway (AID 357); settings: ME-180 AP-1-bla reporter, EGF-induced, beta-lactamase ratio, 5 h; at 7.69 µM (top of the series) unless noted; further: on the % scale 0 is the no-effect control and ±100 the full control effect
How it was run: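 AP-1-bla ME-180 cells with beta-lactamase reporter under AP-1 response element, stimulated with EC50 EGF; compounds titrated, 5 hours at 37 degrees Celsius. CCF4 read at 460/530 nm ratio; positive and negative modulators judged by AC50.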

[3] = NFAT Signaling Pathway (AID 444); settings: Jurkat NFAT-bla M1, carbachol, beta-lactamase ratio, 5 h; at 7.69 µM (top of the series) unless noted;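 further: carbachol stimulus at about its EC50 of 1 µM final; on the % scale 0 is the no-effect control and ±100 the full control effect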
How it was run: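 Read-out: CCF4 FRET ratio (460 nm/530 nm) after 1 h RT dye loading, used for %activity and AC50 from titration series. Cells: Jurkat NFAT-β-lactamase/M1 line, treated with compound plus 1 uM carbachol for 5 h, 37 °C.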

[4] = Stat Signaling Pathway (AID 446); settings: ME-180 (cervical carcinoma) SIE beta-lactamase reporter, IL-6 stimulated, 5 h; at 7.69 µM (top of the series) unless noted;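 further: ME-180 cervical cancer cells given 40 pM IL-6 alongside compound; SIE-controlled beta-lactamase reporter measured as 460/530 nm FRET emission ratio; on the % scale 0 is the no-effect control and ±100 the full control effect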
How it was run: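 Emission at 460 and 530 nm (excitation 405 nm) reports SIE-controlled beta-lactamase in ME-180 cells. Cells received compound with 40 pM IL-6 for 5 hrs at 37 C; data scaled between 300 pM IL-6 and 125 nM JAK-inhibitor controls.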

[5] = molecular target: Glucocorticoid receptor (Homo sapiens) (UniProt P04150); test: GR-GFP Redistribution (AID 450;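 active means compounds whose dose series gives a full or clear partial fitted curve of increased nuclear translocation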; further: potency means the concentration at half of the fitted maximal effect); settings: U2OS GR-GFP nuclear translocation, laser cytometry, 2 h
[6] = molecular target: Mitogen-activated protein kinase 10 (Mus musculus) (UniProt Q61831); test: JNK3 AlphaScreen Assay (AID 530); settings: JNK3 lysate, c-Jun phosphorylation; series mostly up to 11.4 µM;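 further: kinase came from lysate of stimulated human HepG2 cells; signal reports phosphorylation of biotinylated GST-cJun 1-79 at Ser73 with 10 µM ATP; on the % scale 0 is the no-effect control and ±100 the full control effect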
How it was run: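 Kinase buffer: 20 mM Tris-HCl pH 7.6, 10 mM MgCl2, 1 mM DTT, 0.1 mM Na3VO4, 0.01% Tween-20; ATP 10 uM. Substrate biotin-GST-cJun(1-79), enzyme from activated HepG2 lysates. Detection by Ser73 phospho-antibody AlphaScreen.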

[7] = molecular target: 3',5'-cyclic-AMP phosphodiesterase 4B (Homo sapiens) (UniProt Q07343); test: qHTS Assay for Inhibitors of PDE-IV (AID 607; active means well fitted activation curve with a large enough effect in the main read-out, with a control signal flat, not every such curve was filed as active; further: % of control where 0% means no effect); settings: HEK293 ACTOne CNG channel cells, membrane potential fluorescence; series mostly up to 22.9 µM
How it was run: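 The readout is membrane depolarisation from a cAMP-sensing CNG channel, detected with a potential dye at ex 535/em 590. Cells were HEK293-derived (endogenous PDE-IV) at 1000 cells/well, titrated up to 22.9 uM final.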

[8] = molecular target: Glucocorticoid receptor (Homo sapiens) (UniProt P04150); test: GR-EFC Redistribution (AID 451; calls by dose curve; further: potency means the concentration at half of the fitted maximal effect); settings: CHO-K1 GR-EFC translocation, beta-gal luminescence, 2 h
How it was run: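 Translocation of GR-ED fusion to nuclear EA restores b-gal, read by luminescence after 1 h room-temperature detection. Engineered CHO-K1 biosensor cells, 1,000/well, exposed 2 h at 37 C to titrations up to 46 uM final.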

[9] = molecular target: Cytochrome P450 3A4 (Homo sapiens) (UniProt P08684); test: qHTS Assay for Inhibitors and Substrates of Cytochrome P450 3A4 (AID 884; active means well fitted curve in the direction sought with a large enough effect; an effect the other way counts as inactive or inconclusive; further: potency means the concentration at half of the fitted maximal effect; nearly all actives have a fitted effect of over 50% in size); settings: recombinant CYP3A4, Luciferin-PPXE luminescence; series mostly up to 57.1 µM
How it was run: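 Luminescent readout of luciferin produced by CYP3A4 (20 nM) dealkylation of Luciferin-PPXE, 25 uM (its KM). NADPH-driven reaction ran 60 min at RT after 10 min compound preincubation; data scaled to 57 uM ketoconazole as 100% inhibition.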

[10] = molecular target: Cytochrome P450 3A4 (Homo sapiens) (UniProt P08684); test: qHTS Assay for Activators of Cytochrome P450 3A4 (AID 885; active means well fitted curve in the direction sought with a large enough effect; an effect the other way counts as inactive or inconclusive; further: nearly all actives have a fitted effect of over 65% in size); settings: recombinant CYP3A4, Luciferin-PPXE luminescence, 60 min; series mostly up to 11.4 µM
How it was run: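 Activators are scored by enhanced luminescence from CYP3A4 conversion of luciferin-PPXE (25uM, equal to KM) to luciferin, after 60 min at RT with an NADPH-regenerating system.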

Sequence of Cytochrome P450 3A4 (Homo sapiens) (P08684 whole entry, looked up): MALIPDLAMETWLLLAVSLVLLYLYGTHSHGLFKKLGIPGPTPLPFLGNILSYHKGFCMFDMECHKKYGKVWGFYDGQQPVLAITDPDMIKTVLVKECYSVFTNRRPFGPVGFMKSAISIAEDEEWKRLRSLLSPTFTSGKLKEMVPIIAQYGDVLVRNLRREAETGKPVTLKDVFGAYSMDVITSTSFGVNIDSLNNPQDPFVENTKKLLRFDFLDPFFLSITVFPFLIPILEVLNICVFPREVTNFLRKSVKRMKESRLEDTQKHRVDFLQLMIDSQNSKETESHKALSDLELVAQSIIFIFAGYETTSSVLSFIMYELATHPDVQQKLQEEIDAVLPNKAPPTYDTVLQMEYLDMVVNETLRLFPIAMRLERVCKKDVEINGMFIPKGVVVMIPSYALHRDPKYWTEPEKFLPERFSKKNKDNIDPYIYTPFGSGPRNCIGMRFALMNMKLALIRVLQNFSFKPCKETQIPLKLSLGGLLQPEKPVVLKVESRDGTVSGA
Sequence of 3',5'-cyclic-AMP phosphodiesterase 4B (Homo sapiens) (Q07343 whole entry, looked up): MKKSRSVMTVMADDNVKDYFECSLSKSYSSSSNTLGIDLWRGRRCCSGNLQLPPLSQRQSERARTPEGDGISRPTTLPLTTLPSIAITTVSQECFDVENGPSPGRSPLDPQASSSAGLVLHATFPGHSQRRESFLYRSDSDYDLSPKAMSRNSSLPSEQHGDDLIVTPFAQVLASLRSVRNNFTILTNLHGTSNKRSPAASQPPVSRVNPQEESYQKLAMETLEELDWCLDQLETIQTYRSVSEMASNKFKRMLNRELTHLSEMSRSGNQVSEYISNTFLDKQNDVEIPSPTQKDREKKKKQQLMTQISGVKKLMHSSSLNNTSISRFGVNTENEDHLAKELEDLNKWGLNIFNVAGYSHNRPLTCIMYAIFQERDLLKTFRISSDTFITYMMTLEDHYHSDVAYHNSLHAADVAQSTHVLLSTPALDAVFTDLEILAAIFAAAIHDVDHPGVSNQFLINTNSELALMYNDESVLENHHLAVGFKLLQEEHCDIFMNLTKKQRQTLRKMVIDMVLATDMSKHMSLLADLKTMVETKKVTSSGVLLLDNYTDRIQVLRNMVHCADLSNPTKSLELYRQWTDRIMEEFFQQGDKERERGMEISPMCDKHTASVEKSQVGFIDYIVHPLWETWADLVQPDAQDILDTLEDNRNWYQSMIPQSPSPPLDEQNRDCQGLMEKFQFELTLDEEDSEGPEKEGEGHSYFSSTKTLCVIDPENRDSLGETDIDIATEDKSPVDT
Sequence of Glucocorticoid receptor (Homo sapiens) (P04150 whole entry, looked up, the tested form may be a part): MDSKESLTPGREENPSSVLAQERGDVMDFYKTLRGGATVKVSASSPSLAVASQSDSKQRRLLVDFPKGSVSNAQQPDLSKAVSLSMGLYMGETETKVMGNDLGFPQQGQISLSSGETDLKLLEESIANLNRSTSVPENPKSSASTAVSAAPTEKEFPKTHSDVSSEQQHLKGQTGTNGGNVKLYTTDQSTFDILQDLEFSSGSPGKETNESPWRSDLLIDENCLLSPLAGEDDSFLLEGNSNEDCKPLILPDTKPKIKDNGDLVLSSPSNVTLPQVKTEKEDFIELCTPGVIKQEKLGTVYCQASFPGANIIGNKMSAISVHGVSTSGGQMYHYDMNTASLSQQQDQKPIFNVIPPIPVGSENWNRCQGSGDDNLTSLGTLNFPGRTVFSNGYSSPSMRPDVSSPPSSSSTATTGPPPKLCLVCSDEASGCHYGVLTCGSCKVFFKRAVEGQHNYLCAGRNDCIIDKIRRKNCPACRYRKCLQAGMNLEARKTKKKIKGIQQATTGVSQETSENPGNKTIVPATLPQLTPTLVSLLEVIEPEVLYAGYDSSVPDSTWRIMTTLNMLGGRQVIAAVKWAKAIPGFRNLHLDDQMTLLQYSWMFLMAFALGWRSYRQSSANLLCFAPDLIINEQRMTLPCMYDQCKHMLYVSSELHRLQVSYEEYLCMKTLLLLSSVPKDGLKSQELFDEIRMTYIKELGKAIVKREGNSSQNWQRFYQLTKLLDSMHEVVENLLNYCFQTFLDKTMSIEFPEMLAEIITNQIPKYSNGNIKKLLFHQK
Sequence of Lysosomal acid glucosylceramidase (Homo sapiens) (P04062 whole entry, looked up): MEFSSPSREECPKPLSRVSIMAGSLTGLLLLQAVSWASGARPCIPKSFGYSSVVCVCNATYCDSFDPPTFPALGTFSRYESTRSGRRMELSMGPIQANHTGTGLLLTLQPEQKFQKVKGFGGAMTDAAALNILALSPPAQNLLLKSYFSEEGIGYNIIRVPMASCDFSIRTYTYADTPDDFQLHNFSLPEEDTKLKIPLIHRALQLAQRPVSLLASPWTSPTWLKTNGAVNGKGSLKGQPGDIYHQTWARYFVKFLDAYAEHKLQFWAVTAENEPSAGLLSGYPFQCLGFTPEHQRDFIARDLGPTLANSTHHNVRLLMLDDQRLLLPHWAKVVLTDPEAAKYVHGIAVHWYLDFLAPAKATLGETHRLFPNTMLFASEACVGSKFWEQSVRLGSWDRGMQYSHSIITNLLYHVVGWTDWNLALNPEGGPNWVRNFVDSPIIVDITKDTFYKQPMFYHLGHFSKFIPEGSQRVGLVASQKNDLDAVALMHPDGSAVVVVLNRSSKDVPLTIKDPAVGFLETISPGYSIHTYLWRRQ

Q: What does the source list for `N=C(N)C(N=Nc1ccccc1)C(=N)N` (centres undefined)?
A: Potency [1]: > 11.4 µM; activity change, negative = inhibition [2]: 1.88%; activity change, negative = inhibition [3]: 3.59%; activity, negative = inhibition [4]: 1.6%; Potency [5]: > 46 µM; Potency [6]: inactive; Potency [7]: inactive

Q: With `O=C(O)/C=C\C(=O)Nc1ccc2c(c1)C(=O)c1cc(F)ccc1-2` as the molecule, how does the Potency [1] read?
A: > 11.4 µM

Q: What about the activity change, negative = inhibition [2] of the same molecule?
A: -12.9%

Q: And the activity change, negative = inhibition [3]?
A: 9.23%

Q: And the activity, negative = inhibition [4]?
A: 0.748%

Q: And the Potency [5]?
A: > 46 µM

Q: What about the Potency [8] of the same molecule?
A: > 9.22 µM

Q: And the Potency [6]?
A: inactive

Q: And the Potency [9]?
A: 3.16 µM (active)

Q: What about the Potency [10] of the same molecule?
A: inactive

Q: With `Cc1ccc(N=Nc2c(O)c(S(=O)(=O)O)cc3cc(S(=O)(=O)O)ccc23)c(C)c1` as the molecule, how does the Potency [1] read?
A: > 11.4 µM

Q: And the activity change, negative = inhibition [2]?
A: 19.9%

Q: What about the activity change, negative = inhibition [3] of the same molecule?
A: 10.1%

Q: And the activity, negative = inhibition [4]?
A: -2.41%

Q: And the Potency [5]?
A: > 46 µM

Q: What about the Potency [8] of the same molecule?
A: > 9.22 µM

Q: And the Potency [7]?
A: inactive

Q: For `N#CCCn1c(=O)c(-c2cc(F)cc(F)c2)nc2cnc(Oc3cccc(Cl)c3)nc21`, which Potency [1] is on record?
A: > 11.4 µM

Q: And the activity change, negative = inhibition [2]?
A: -12.5%

Q: And the activity change, negative = inhibition [3]?
A: -4.95%

Q: What about the activity, negative = inhibition [4] of the same molecule?
A: 12.5%

Q: What about the Potency [5] of the same molecule?
A: > 9.22 µM

Q: What about the Potency [8] of the same molecule?
A: > 46 µM

Q: And the Potency [7]?
A: inactive

Q: And the Potency [10]?
A: inactive

Q: Which results are given for `O=S(=O)(O)c1ccc(N=Nc2ccc3c(S(=O)(=O)O)cccc3c2O)c2ccccc12`?
A: Potency [1]: > 11.4 µM; activity change, negative = inhibition [2]: 1.08%; activity change, negative = inhibition [3]: 9.05%; activity, negative = inhibition [4]: -4.32%; Potency [5]: > 46 µM; Potency [8]: > 9.22 µM; Potency [7]: inactive

Q: For `CN1CCN(CCCNN)CC1`, which Potency [1] is on record?
A: > 11.4 µM

Q: And the activity change, negative = inhibition [2]?
A: 3.15%

Q: And the activity change, negative = inhibition [3]?
A: 0.682%

Q: And the activity, negative = inhibition [4]?
A: 1.99%

Q: What about the Potency [5] of the same molecule?
A: > 46 µM

Q: And the Potency [8]?
A: > 9.22 µM

Q: What about the Potency [7] of the same molecule?
A: inactive

Q: With `O=S(=O)(O)c1ccc(NN(c2c(O)ccc3ccccc23)S(=O)(=O)O)cc1` as the molecule, how does the Potency [1] read?
A: > 11.4 µM

Q: What about the activity change, negative = inhibition [2] of the same molecule?
A: 8.88%

Q: What about the activity change, negative = inhibition [3] of the same molecule?
A: -1.45%

Q: And the activity, negative = inhibition [4]?
A: -0.169%

Q: And the Potency [5]?
A: > 46 µM

Q: What about the Potency [8] of the same molecule?
A: > 9.22 µM

Q: And the Potency [7]?
A: inactive

Q: What does the source list for `C[C@H](CC(=O)O)C(C(=O)O)C(=O)O`?
A: Potency [1]: > 11.4 µM; activity change, negative = inhibition [2]: -3.69%; activity change, negative = inhibition [3]: -5.24%; activity, negative = inhibition [4]: -3.1%; Potency [5]: > 46 µM; Potency [6]: inactive; Potency [7]: inactive
